Assay outcomes: PubChem BioAssay, National Center for Advancing Translational Sciences (NCATS)
Only some compounds are listed: those with a hit (about 12% of all), similar ones and a draw of the others.
CHX counter – affects cycloheximide protein synthesis inhibition readout, counter-screen. cell reporter, cycloheximide protein synthesis inhibition counterscreen. max response, %. hit rate 12% among 300,000; in the data active = max response mostly above about 13%, no sharp cut-off; inactive = mostly below about 14%; also: read at 38.3 µM for the half of the compounds with a filed dose; 0% is about no effect
Shiga toxin inh – blocks Shiga toxin action in Vero cells; AID 2315; Vero cells, Shiga toxin protein synthesis inhibition reporter; hit rate 9.2% among 290,000; inhibition, % at 38.7 µM; in the data active = inhibition mostly above about 28%, no sharp cut-off; inactive = mostly below about 43%; also: 0% is about no effect
SARS PLP yeast – blocks SARS-CoV papain-like protease in a yeast assay; S. cerevisiae expressing SARS-CoV PLpro, growth rescue; Potency, µM (top dose mostly 32.9 µM), without a hit: top-dose activity, positive = growth rescue, most hits filed as activators; hit rate 0.19% among 330,000; also: potency is read from the fitted curve at half-maximal effect; 0% is about no effect; nearly all actives have a fitted effect of over 55% in size
NS1 inh – blocks influenza NS1 protein function | Potency, µM (highest dose often 46.1 µM), inactives show at the top dose activity, positive = more growth | hit rate 0.4% among 270,000 | AID 2326; also: potency is read from the fitted curve at half-maximal effect; actives are rising curves; nearly all actives have a fitted effect of over 50% in size
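Compounds were scored for reversing the slow growth caused by influenza A NS1 in S. cerevisiae, measured by optical density at 600 nm. Assay medium contained 2% galactose at pH 6.0; NS1-free yeast of the same strain were the positive control.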
* marks the source's active call; other numbers are inactive results; ? = inconclusive; . = no result shown; + = active, no number; ! = not confirmed by another sample; [ ] = remark or other dose. Unless noted, calls follow the shape of the full dose curve.

SMILES	CHX counter	Shiga toxin inh	SARS PLP yeast	NS1 inh
COc1ccc(NC(=O)NCCCCc2ccccc2)c(OC)c1	-3	-14	-5%	2%
Cc1ccc(OCC(O)CNC(=O)c2ccccc2C(=O)O)cc1 (stereo not drawn)	18*	33	3%	-4%
CCOC(=O)C1CCN(C(=O)COc2ccc(S(=O)(=O)N3CCCC3)cc2C)CC1	-1	-11	1%	-4%
O=[N+]([O-])c1ccc2oc(-c3ccccc3)nc2c1	35*	69*	0%	.
COc1ccc(NC(=O)c2cccnc2Sc2ccccc2)c(OC)c1	-2	-12	-6%	1%
CC1CN(C(=O)c2ccc(COc3ccccc3Cl)o2)CC(C)O1 (stereo not drawn)	2	-3	0%	-22%
CS(=O)(=O)Cc1ccc(C(=O)N(CCc2ccccc2)Cc2ccccc2)cc1	-2	11	-3%	-17%
COc1ccc([N+](=O)[O-])cc1NC(=O)CCC(=O)c1cccs1	2	28	0%	.
Cc1cc(NC(=O)c2ccc3nc(C)sc3c2)no1	43*	195*	0%	-4%
COc1ccc(C(=O)CC(=O)c2ccccc2O)cc1OC	34*	79*	-2%	0%
CC1(C)Cc2c(sc(NC(=S)NC(=O)c3ccccc3)c2C(=O)O)CO1	2	3	-2%	0%
Cc1cc(NC(=O)CSc2nc3c(c(=O)n2C)SCC3)no1	-5	-3	17%	3%
N#C/C(=C\c1ccc(OCc2cccc(C(=O)O)c2)cc1)C(=O)NCc1ccco1	52*	101*	-2%	7%
O=c1cc(CNc2cc(Cl)ccc2Cl)nc2sccn12	29*	28	-34%	-10%
Cc1cc(C(=O)Nc2cccc(C)c2C)c2ccccc2n1	0	-6	1%	4%
Cc1cc(C(C2C(=O)CC(C)(C)CC2=O)C2C(=O)CC(C)(C)CC2=O)cc(C)c1OC(F)F	-2	-5	?	-3%
CCCCCCC1/C(=N\NC(=O)c2ccccc2)CCC1C(=O)OC (stereo not drawn)	35*	80*	0%	-6%
O=C(c1ccco1)N1CCN(C(c2cccs2)c2nnnn2C2CCCC2)CC1 (stereo not drawn)	0	-6	-1%	-16%
CCCOc1ccccc1N1C(=O)CC(N(O)c2ccccc2)C1=O (stereo not drawn)	14*	28	-1%	0%
COc1ccc(C(=O)Nc2nc(-c3ccc([N+](=O)[O-])cc3)c(-c3ccc(OC)cc3)s2)cc1	-3	-12	8%	5%
Nc1cccc2c3c(oc12)CCCC3	9.4*	11	-10%	-13%
Fc1ccc(/C=N/Nc2ncnc3nc[nH]c23)cc1F	73*	99*	1%	22%
CCCCCOc1ccc(CN2CCOCC2)cc1Cl	41*	102*	-7%	-87%
Cc1cccc(OCC(=O)NCCCNC(=O)c2cnccn2)c1	-1	-4	1%	3%
Cc1ccc(-n2c(SCC(=O)N(C)C3CCS(=O)(=O)C3)nc3ccccc3c2=O)cc1 (stereo not drawn)	8	-11	-1%	.
SMILES	CHX counter	Shiga toxin inh	SARS PLP yeast	NS1 inh
CCn1c(C)nc2cc(NC(=O)Nc3cccc(C(C)=O)c3)ccc21	21*	46	9%	2%
CN(C)c1ccc(NC(=S)c2ccc3ccccc3n2)cc1	32*	113*	-4%	-4%
CC1CCCC(NC(=O)COC(=O)[C@@H](NC(=O)c2ccc(F)cc2)C(C)C)C1C (stereo partly drawn)	.	.	-1%	.
CC(NC(=O)c1ccccc1)C(=O)OCC(=O)c1c(N)n(C)c(=O)n(C)c1=O (stereo not drawn)	.	.	0%	.
COc1cc2cc(C(=O)Nc3ccc4c(c3)OCCO4)[nH]c2cc1OC	47*	103*	6%	7%
CCCNC(=O)C(=O)NCCC1=CCCCC1	15	15	1%	3%
Cc1ccc(-n2nc(C)c3c2OC(N)=C(C#N)C3c2ccc(C)o2)cc1 (stereo not drawn)	48*	92*	-20%	-2%
COCCCNC(=O)C1CCN(S(=O)(=O)c2c(C)noc2/C=C\c2ccc(OC)cc2)CC1	-2	-15	0%	-10%
COC(=O)c1sccc1NC(=O)C1CCCCC1C(=O)O (stereo not drawn)	1	-5	0%	-2%
CC(=O)c1cccc(NC(=S)NC(=O)c2ccccc2)c1	46*	103*	7%	6%
O=C(NCc1ccco1)c1ccc(CS(=O)Cc2ccc(Cl)cc2)o1 (stereo not drawn)	6	-3	3%	-15%
CCC(=O)C1CCCN(C(=O)CCc2nnc(-c3ccc(C(C)=O)s3)o2)C1 (stereo not drawn)	40*	98*	1%	-10%
COc1ccc2c(c1)CCc1cc(C(=O)O)sc1-2	6	-3	-5%	-7%
CC(C)(C)c1ccc(S(=O)(=O)N2CCN(Cc3cc4c(cc3O)OCO4)CC2)cc1	.	.	-1%	.
CCCCN1C(=O)/C(=C/C=C2/CC(C)(C)CN2C)SC1=S	30*	32	-16%	8%
CC1=CC(C)=Nc2ccc(C)cc2N1	27*	94*!	-3%	-2%
COCCNc1oc(Cc2cccc3ccccc23)nc1C#N	4	4	3%	3%
OCC1(CO)COC(CCc2ccccc2)=N1	-3	-6	-4%	0%
CCOc1cc(/C=N/O)ccc1OCc1ccc(C)cc1	27*	+	-14%	-12%
CC(Cc1cccs1)NC(=O)Nc1ccc(Cl)cc1 (stereo not drawn)	29*	88*	-15%	-84%
S=C(Nc1ccc(Oc2ccccc2)cc1)NC1CCCC1	11	3	-77%	-11%
CCOc1cc(/C=N/NC(=O)CNc2cccc(C)c2)ccc1OC(=O)c1ccccc1	-6	-5	-5%	27%
COc1ccc(CN2CCSc3sccc3C2=O)cc1	0	-2	1%	-6%
Nc1cc(=O)[nH]c(SCC(=O)NC2CCCCCCC2)n1	.	.	-1%	.
COc1ccc(C(=O)Nc2cc(C(=O)NCCc3ccccc3)ccc2Cl)cc1	29*	35	-7%	-10%
SMILES	CHX counter	Shiga toxin inh	SARS PLP yeast	NS1 inh
Cc1cc(Cl)c2oc(C(=O)N(C)C3CCOC3)c(C)c2c1 (stereo not drawn)	36*	55*	-15%	-14%
CC(=O)Oc1ccccc1N(C(C)=O)S(=O)(=O)c1ccc2ccccc2c1	11	23	-1%	-4%
COc1cc2c(cc1NC(=O)C1CCCO1)oc1ccccc12 (stereo not drawn)	50*	134*	-18%	-104%
COc1ccccc1C(CNC(=O)C(CCSC)NS(=O)(=O)c1ccccc1F)N1CCCC1 (stereo not drawn)	.	.	2%	.
Cc1cc(NC(=O)CSc2nnc(NCc3ccco3)s2)no1	.	.	-2%	.
COc1cc(CN2CCN(C(C)C)C(CCO)C2)ccc1OCc1ccccc1 (stereo not drawn)	30*	70*	-2%	2%
O=C(COC(=O)C12CC3CC(CC(O)(C3)C1)C2)NCc1ccco1	3	15	.	.
Cc1nc(NC(=O)c2ccc(F)cc2)sc1C(=O)Nc1ccc2c(c1)CCC2	7	16	-7%	29%
CN(C)c1ccc(N=Cc2nc(-c3ccccc3)oc2O)cc1	11	17	3%	-6%
NNc1nc(-c2ccccc2Cl)nc2sc3c(c12)CCCC3	46*	52*	-13%	?
CC(C)c1ccc(/C=C/C2=NNC(=O)CC2)cc1	32*	85*	-8%	.
CCC(C)(C)NC(=O)/C=C/c1cnc2ccccc2n1	73*	77*	4%	-2%
O=C(CCn1c(=O)c2ccccc2n(CC(=O)NCCC2=CCCCC2)c1=O)NCc1ccco1	-2	7	-3%	21%
